CYP2C9 inh: human CYP2C9 inhibition; P11712; CYP2C9 Supersomes, luciferin-H conversion, luminescence; inhibition, % at 5 µM; 96,000 tested, 20% active;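 active means blocking of liver enzyme CYP2C9 beyond about 50% at 5 µM, limit read from the data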
CD11b adhes enh: enhancers of human CD11b/CD18 binding to fibrinogen; 93,000 tested, 0.07% active; activation, % at 10 µM; K562 CD11b/CD18 adhesion to fibrinogen, ATPlite luminescence;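 active means 10 µM primary screen giving 50% or more activity, confirmed by 40% or more on retest at that dose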
Target sequence (P05107 whole entry, looked up, other chains not shown): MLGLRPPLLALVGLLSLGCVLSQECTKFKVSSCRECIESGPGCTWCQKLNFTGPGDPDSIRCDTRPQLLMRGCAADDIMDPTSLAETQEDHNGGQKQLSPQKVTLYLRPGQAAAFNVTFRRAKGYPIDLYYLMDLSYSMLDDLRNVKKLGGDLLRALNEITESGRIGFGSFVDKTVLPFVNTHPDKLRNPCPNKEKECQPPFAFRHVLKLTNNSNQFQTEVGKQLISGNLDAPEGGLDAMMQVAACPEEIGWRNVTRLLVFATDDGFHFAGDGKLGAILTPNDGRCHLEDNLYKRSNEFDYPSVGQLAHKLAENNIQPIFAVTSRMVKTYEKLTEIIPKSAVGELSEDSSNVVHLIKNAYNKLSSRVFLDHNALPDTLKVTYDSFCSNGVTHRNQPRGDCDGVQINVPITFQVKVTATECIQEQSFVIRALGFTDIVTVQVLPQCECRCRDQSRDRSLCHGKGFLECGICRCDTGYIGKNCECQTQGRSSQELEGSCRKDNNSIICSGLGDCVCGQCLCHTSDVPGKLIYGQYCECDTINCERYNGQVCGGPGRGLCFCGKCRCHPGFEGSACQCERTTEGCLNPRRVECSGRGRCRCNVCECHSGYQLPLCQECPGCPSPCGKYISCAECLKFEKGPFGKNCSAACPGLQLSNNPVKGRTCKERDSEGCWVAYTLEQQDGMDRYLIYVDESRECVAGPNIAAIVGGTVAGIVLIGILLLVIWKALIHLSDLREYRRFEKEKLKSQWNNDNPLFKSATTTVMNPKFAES
CYP2C19 inh: inhibitors of human CYP2C19 | P33261 | CYP2C19 Supersomes, luciferin-H EGE luminescence, 30 min | inhibition, % at 5 µM | 96,000 tested, 21% active;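 active means CYP2C19 inhibition above a set limit at 5 µM in the primary screen, cut at about 50% in these data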;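 further: plate controls were negative control wells for no effect and 2.5 mM tranylcypromine positive control for full effect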
CD11b adhes inh: blocks human CD11b/CD18 adhesion to fibrinogen; P05107+P11215; K562 CD11b/CD18 adhesion to fibrinogen, ATPlite luminescence; Mn2+ added to activate the integrin; inhibition, % at 10 µM; AID 1497; 93,000 tested, 0.54% active;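 active means primary inhibition of 50% or more at 10 µM, then 40% or more on retest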
CYP2C9 activ: CYP2C9 (human) activation; activation factor at 5 µM; 96,000 tested, 1.4% active; AID 1024; P11712; recombinant CYP2C9, luciferin-H conversion, luminescence; hits give high values; factor 1 = untreated enzyme, 0 = blocked;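 active means activation factor of 2 or more for CYP2C9 at a 5 µM dose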;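 further: 0 = sulfaphenazole-blocked wells and 1 = vehicle-only wells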
CYP2C19 act: activators of human cytochrome P450 2C19 | P33261 | recombinant CYP2C19, luciferin-H EGE luminescence; hits give high values; 0 = fully inhibited enzyme, 1 = untreated enzyme | activation factor at 5 µM | 96,000 tested, under 10 active | AID 1025;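 active means activation factor of at least 2 at 5 µM in the primary screen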;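 further: 0 = wells with 2.5 mM tranylcypromine and 1 = vehicle-only wells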
An asterisk follows results filed as active. Hits are enriched below; roughly 28% of the tested compounds scored in any of these assays.

How did CC(=O)Nc1nc(C2COc3ccccc3O2)cs1 (stereo not drawn) do in these assays?
CYP2C9 inh: 31; CD11b adhes enh: 0; CYP2C19 inh: 39; CD11b adhes inh: -44; CYP2C9 activ: 0.7; CYP2C19 act: 0.6

How did C1=CC2CC1CC2CNCc1ccco1 (stereo not drawn) do in these assays?
CYP2C9 inh: -7; CD11b adhes enh: 2; CYP2C19 inh: 10; CD11b adhes inh: -11; CYP2C9 activ: 1.1; CYP2C19 act: 0.9

What do the screens show for `O=C(Nc1ccncc1)C1COc2ccccc2O1` (stereo not drawn)?
CYP2C9 inh: 52*; CD11b adhes enh: -2; CYP2C19 inh: 96*; CD11b adhes inh: -6; CYP2C9 activ: 0.5; CYP2C19 act: 0

Results for O=C(Cn1cc2c(n1)CCCCC2)NCc1ccccc1 ?
CYP2C9 inh: -154; CD11b adhes enh: 9; CYP2C19 inh: 84*; CD11b adhes inh: -4; CYP2C9 activ: 2.5*; CYP2C19 act: 0.2

Results for O=C(CSc1ccc2nnc(-c3ccccn3)n2n1)NCC1CCCO1 (stereo not drawn) ?
CYP2C9 inh: 40; CD11b adhes enh: 4; CYP2C19 inh: 16; CD11b adhes inh: -3; CYP2C9 activ: 0.6; CYP2C19 act: 0.8

What do the screens show for `CC(=O)Nc1ccc(S(=O)(=O)NCCc2ccc(S(N)(=O)=O)cc2)cc1`?
CYP2C9 inh: 25; CD11b adhes enh: -2; CYP2C19 inh: -7; CD11b adhes inh: -29; CYP2C9 activ: 0.7; CYP2C19 act: 1.1

Results for N#Cc1nc(-c2ccccc2F)oc1NCCN1CCOCC1 ?
CYP2C9 inh: 27; CD11b adhes enh: 3; CYP2C19 inh: 64*; CD11b adhes inh: -15; CYP2C9 activ: 0.7; CYP2C19 act: 0.4

What do the screens show for `CC1CCCN(c2ccc(C(=O)NCC3CCCO3)cn2)C1` (stereo not drawn)?
CYP2C9 inh: -5; CD11b adhes enh: -1; CYP2C19 inh: -3; CD11b adhes inh: -4; CYP2C9 activ: 1.1; CYP2C19 act: 1

What do the screens show for `O=C1CCn2nc(-c3ccc(Cl)cc3)cc2N1`?
CYP2C9 inh: 8; CD11b adhes enh: 2; CYP2C19 inh: -5; CD11b adhes inh: -10; CYP2C9 activ: 0.9; CYP2C19 act: 1

What do the screens show for `Cc1nnc(SCC(=O)NCc2ccco2)n1-c1ccccc1`?
CYP2C9 inh: -14; CD11b adhes enh: 3; CYP2C19 inh: -16; CD11b adhes inh: 2; CYP2C9 activ: 1.1; CYP2C19 act: 1.2

Results for CCCNC(=O)C1CN(S(=O)(=O)c2ccccc2)CCN1S(=O)(=O)c1ccccc1 (stereo not drawn) ?
CYP2C9 inh: 1; CD11b adhes enh: 3; CYP2C19 inh: 8; CD11b adhes inh: -1; CYP2C9 activ: 1; CYP2C19 act: 0.9

How did Cc1nc(NS(=O)(=O)c2ccc(Br)cc2)c2c3c(sc2n1)CCC3 do in these assays?
CYP2C9 inh: 97*; CD11b adhes enh: -11; CYP2C19 inh: 76*; CD11b adhes inh: 93*; CYP2C9 activ: 0; CYP2C19 act: 0.2

How did O=C(CSc1nnc(-c2ccco2)n1CC1CCCO1)NC1CCCC1 (stereo not drawn) do in these assays?
CYP2C9 inh: -23; CD11b adhes enh: -2; CYP2C19 inh: 54*; CD11b adhes inh: -31; CYP2C9 activ: 1.2; CYP2C19 act: 0.5

How did CCOc1ccc(CNC(=O)CCn2c(=O)oc3ccccc32)cc1OC do in these assays?
CYP2C9 inh: 8; CD11b adhes enh: 1; CYP2C19 inh: 27; CD11b adhes inh: -15; CYP2C9 activ: 0.9; CYP2C19 act: 0.7

How did O=C(NCCc1ccc(Cl)cc1)Nc1cccc(Cl)c1 do in these assays?
CYP2C9 inh: 38; CYP2C19 inh: 29; CYP2C9 activ: 0.6; CYP2C19 act: 0.7

How did CC(=O)N(c1cccc(C)c1)C1SC(=O)N(c2ccccc2)C1=O (stereo not drawn) do in these assays?
CYP2C9 inh: 44; CD11b adhes enh: -2; CYP2C19 inh: 68*; CD11b adhes inh: -3; CYP2C9 activ: 0.6; CYP2C19 act: 0.3

What do the screens show for `O=C(c1ccc(F)cc1F)N(Cc1ccccn1)Cc1ccco1`?
CYP2C9 inh: 34; CD11b adhes enh: 5; CYP2C19 inh: 73*; CD11b adhes inh: 27; CYP2C9 activ: 0.7; CYP2C19 act: 0.3

What do the screens show for `CCC1CCCCN1c1nc(-c2cccc(OC)c2O)nc2ccccc12` (stereo not drawn)?
CYP2C9 inh: 83*; CD11b adhes enh: 0; CYP2C19 inh: 25; CD11b adhes inh: 28; CYP2C9 activ: 0.2; CYP2C19 act: 0.8

Results for N#CCCN1CCN(S(=O)(=O)c2ccc3c(c2)OCCCO3)CC1 ?
CYP2C9 inh: 8; CD11b adhes enh: 2; CYP2C19 inh: 82*; CD11b adhes inh: -8; CYP2C9 activ: 0.9; CYP2C19 act: 0.2

What do the screens show for `COc1ccccc1CCNC(=O)CSc1nc(-c2ccco2)cc(C(F)(F)F)n1`?
CYP2C9 inh: 5; CD11b adhes enh: -1; CYP2C19 inh: 3; CD11b adhes inh: -3; CYP2C9 activ: 0.9; CYP2C19 act: 1

How did CCOc1ccc(NC(=O)CCn2cccc2)cc1 do in these assays?
CYP2C9 inh: 12; CD11b adhes enh: -1; CYP2C19 inh: 27; CD11b adhes inh: -16; CYP2C9 activ: 0.9; CYP2C19 act: 0.7

What do the screens show for `Cc1cn(C2CC3OCC3O2)c(=O)[nH]c1=O` (stereo not drawn)?
CYP2C9 inh: 3; CD11b adhes enh: -2; CYP2C19 inh: -1; CD11b adhes inh: -20; CYP2C9 activ: 1; CYP2C19 act: 1

What do the screens show for `COc1ccc(/C=N/NC(=O)c2ccoc2C)cc1COc1ccc(Cl)cc1`?
CYP2C9 inh: 37; CD11b adhes enh: 4; CYP2C19 inh: 14; CD11b adhes inh: 6; CYP2C9 activ: 0.6; CYP2C19 act: 0.9

How did Cc1csc(=N)n1CC(=O)N1CCc2ccccc21 do in these assays?
CYP2C9 inh: -50; CD11b adhes enh: 6; CYP2C19 inh: 0; CD11b adhes inh: 1; CYP2C9 activ: 1.5; CYP2C19 act: 1

How did CCOC(=O)CCn1nc(-c2ccccc2)cc1N do in these assays?
CYP2C9 inh: 10; CD11b adhes enh: 1; CYP2C19 inh: 66*; CD11b adhes inh: -14; CYP2C9 activ: 0.9; CYP2C19 act: 0.3

How did C=CCn1c(O)c(C(CC)=NCc2cccnc2)c(=O)[nH]c1=O do in these assays?
CYP2C9 inh: 26; CD11b adhes enh: 8; CYP2C19 inh: 54*; CD11b adhes inh: 48; CYP2C9 activ: 0.7; CYP2C19 act: 0.5

What do the screens show for `O=C(OCc1nc2ccccc2s1)C1CCN(S(=O)(=O)c2cccs2)CC1`?
CYP2C9 inh: 95*; CD11b adhes enh: 5; CYP2C19 inh: 82*; CD11b adhes inh: 1; CYP2C9 activ: 0; CYP2C19 act: 0.2

Results for CCCOc1ccccc1N/C(=N/c1nc(C)cc(C)n1)NC(=O)Nc1ccc(Cl)cc1 ?
CYP2C9 inh: 19; CD11b adhes enh: -6; CYP2C19 inh: -3; CD11b adhes inh: 9; CYP2C9 activ: 0.8; CYP2C19 act: 1

How did CCCCCOc1ccc(N2C(=O)CC(N(O)c3ccccc3)C2=O)cc1 (stereo not drawn) do in these assays?
CYP2C9 inh: -1; CD11b adhes enh: 0; CYP2C19 inh: -11; CD11b adhes inh: -4; CYP2C9 activ: 1; CYP2C19 act: 1.1
